# Laboratory results from PubChem BioAssay (NCATS).
# Results filed as inconclusive are left out. Active and inactive are the calls of the source. Calls come from the whole dose curve; as a rule, active = well fitted curve in the direction sought with a large enough effect; inconclusive = small, poorly fitted or top-dose-only effect, or another doubt; inactive = no such curve, though single readings can be large; an effect the other way counts as inactive or inconclusive.
# How the values were obtained:
# [1] = Quantitative High-Throughput drug screen in 47 multiple myeloma cell lines against the NCATS MIPE library collection: JIM3_ECACC cell viability assay (AID 1918963; note: nearly all actives have a fitted effect of over 35% in size)
# Method in brief: (§1)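 Viability readout: CellTiter-Glo luminescence following 5 min room-temperature incubation with reagent. Prior exposure: 48 h, 37C, humidified 5% CO2, 500 cells per well.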
# [2] = Quantitative High-Throughput drug screen in 47 multiple myeloma cell lines against the NCATS MIPE library collection: H1112_PLB cell viability assay (AID 1918967; note: nearly all actives have a fitted effect of over 30% in size)
# Method in brief: as §1
# [3] = Quantitative High-Throughput drug screen in 47 multiple myeloma cell lines against the NCATS MIPE library collection: Karpas25_ECACC cell viability assay (AID 1918968; note: nearly all actives have a fitted effect of over 35% in size)
# Method in brief: as §1
# [4] = Quantitative High-Throughput drug screen in 47 multiple myeloma cell lines against the NCATS MIPE library collection: KMS12BM_JCRB cell viability assay (AID 1918971); note: nearly all actives have a fitted effect of over 35% in size
# Method in brief: as §1
# [5] = Quantitative High-Throughput drug screen in 47 multiple myeloma cell lines against the NCATS MIPE library collection: MMM1_PLB cell viability assay (AID 1918976); note: nearly all actives have a fitted effect of over 35% in size
# Method in brief: (§2)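 MIPE 4.0 approved/investigational drugs; 500 cells/well; 48 h 37 °C humidified 5% CO2; CTG luminescence readout; DMSO = 100%, media = 0% viability.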
# [6] = Quantitative High-Throughput drug screen in 47 multiple myeloma cell lines against the NCATS MIPE library collection: NCIH929_DSMZ cell viability assay (AID 1918978); note: nearly all actives have a fitted effect of over 35% in size
# Method in brief: as §2
# [7] = Quantitative High-Throughput drug screen in 47 multiple myeloma cell lines against the NCATS MIPE library collection: OCIMY1_PLB cell viability assay (AID 1918979); note: nearly all actives have a fitted effect of over 35% in size;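 for viability: 100% = DMSO-only wells and 0% = cell-free media-only wells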
# Method in brief: as §2
# [8] = Quantitative High-Throughput drug screen in 47 multiple myeloma cell lines against the NCATS MIPE library collection: MM1S_ATCC cell viability assay (AID 1918980); note: nearly all actives have a fitted effect of over 45% in size
# Method in brief: as §2
# [9] = Quantitative High-Throughput drug screen in 47 multiple myeloma cell lines against the NCATS MIPE library collection: MM1R_ATCC cell viability assay (AID 1918981); note: nearly all actives have a fitted effect of over 35% in size
# Method in brief: as §2
# [10] = Quantitative High-Throughput drug screen in 47 multiple myeloma cell lines against the NCATS MIPE library collection: LP1_DSMZ cell viability assay (AID 1918982); note: nearly all actives have a fitted effect of over 35% in size
# Method in brief: as §2
# [11] = Quantitative High-Throughput drug screen in 47 multiple myeloma cell lines against the NCATS MIPE library collection: INA6_PLB cell viability assay (AID 1918965; note: nearly all actives have a fitted effect of over 55% in size)
# Method in brief: (§3)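 Approved and investigational drugs from MIPE 4.0 were added by pin tool to 500 cells per well. After 48 hours at 37C, ATP-based CellTiter-Glo luminescence indicated remaining viability.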
# [12] = Quantitative High-Throughput drug screen in 47 multiple myeloma cell lines against the NCATS MIPE library collection: JJN3_DSMZ cell viability assay (AID 1918966; note: nearly all actives have a fitted effect of over 50% in size)
# Method in brief: as §1
# [13] = Quantitative High-Throughput drug screen in 47 multiple myeloma cell lines against the NCATS MIPE library collection: KMS20_JCRB cell viability assay (AID 1918973); note: nearly all actives have a fitted effect of over 45% in size
# Method in brief: as §1
# [14] = Quantitative High-Throughput drug screen in 47 multiple myeloma cell lines against the NCATS MIPE library collection: KMS21BM_JCRB cell viability assay (AID 1918974); conditions: ATP luminescence, 48 h; viability: at 45.8 µM (top of the series) unless noted
# Method in brief: as §1
# [15] = Quantitative High-Throughput drug screen in 47 multiple myeloma cell lines against the NCATS MIPE library collection: KMS26_JCRB cell viability assay (AID 1918975); note: nearly all actives have a fitted effect of over 45% in size
# Method in brief: as §1
# [16] = Quantitative High-Throughput drug screen in 47 multiple myeloma cell lines against the NCATS MIPE library collection: MOLP8_DSMZ cell viability assay (AID 1918977); note: nearly all actives have a fitted effect of over 45% in size
# Method in brief: as §2
# [17] = Quantitative High-Throughput drug screen in 47 multiple myeloma cell lines against the NCATS MIPE library collection: JIM1_ECACC cell viability assay (AID 1918964)
# Method in brief: as §1
# [18] = Quantitative High-Throughput drug screen in 47 multiple myeloma cell lines against the NCATS MIPE library collection: KMS27_JCRB cell viability assay (AID 1918970); note: nearly all actives have a fitted effect of over 30% in size
# Method in brief: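 Each line is seeded at 500 cells per well and treated with library compounds for 48 hours under 37 °C, 5% CO2. CellTiter-Glo is then added for 5 min at room temperature before median relative luminescence is recorded.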
# [19] = Quantitative High-Throughput drug screen in 47 multiple myeloma cell lines against the NCATS MIPE library collection: KMS28PE_JCRB cell viability assay (AID 1918983); note: nearly all actives have a fitted effect of over 35% in size
# Method in brief: as §2
# [20] = Quantitative High-Throughput drug screen in 47 multiple myeloma cell lines against the NCATS MIPE library collection: KMS12PE_JCRB cell viability assay (AID 1918972); note: nearly all actives have a fitted effect of over 30% in size;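 for viability: 100% = DMSO only wells and 0% = wells with media alone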
# Method in brief: as §3
# Potency is the fitted concentration of half-maximal effect.
compound,measurement,setting,value
COc1ccc2c(OCc3nnc4ccc(-c5ccccc5)nn34)ccnc2c1,Potency,[1],inactive
same,Potency,[2],inactive
same,Potency,[3],inactive
same,Potency,[4],inactive
same,Potency,[5],inactive
same,Potency,[6],inactive
same,Potency,[7],inactive
same,Potency,[8],inactive
same,Potency,[9],inactive
same,Potency,[10],inactive
CC(C)=CCCC(C)=CCCC(C)=CCSc1ccccc1C(=O)O,Potency,[11],18700 nM (active)
same,Potency,[12],1180 nM (active)
same,Potency,[3],2350 nM (active)
same,Potency,[4],1660 nM (active)
same,Potency,[13],5260 nM (active)
same,Potency,[14],5900 nM (active)
same,Potency,[15],4180 nM (active)
same,Potency,[5],1320 nM (active)
same,Potency,[16],1480 nM (active)
same,Potency,[6],526 nM (active)
same,Potency,[7],33.2 nM (active)
same,Potency,[8],5260 nM (active)
same,Potency,[9],3320 nM (active)
C[C@]1(CO)CN(c2cc(C(=O)Nc3ccc4c(c3)-c3c(c(C(N)=O)nn3-c3ccc(F)cc3)CC4)c(Cl)cn2)C[C@@]1(C)CO,Potency,[17],11800 nM (active)
same,Potency,[11],2640 nM (active)
same,Potency,[2],11800 nM (active)
same,Potency,[3],14800 nM (active)
same,Potency,[18],5.3 nM (active)
same,Potency,[4],16600 nM (active)
same,Potency,[13],5260 nM (active)
same,Potency,[14],5260 nM (active)
same,Potency,[5],14800 nM (active)
same,Potency,[6],9350 nM (active)
same,Potency,[7],inactive
same,Potency,[8],14800 nM (active)
same,Potency,[9],8330 nM (active)
CS(=O)(=O)c1ccc(-c2cnc(N)c(C(=O)Nc3ccccc3)n2)cc1,Potency,[12],inactive
same,Potency,[2],4180 nM (active)
same,Potency,[13],inactive
same,Potency,[6],inactive
same,Potency,[7],inactive
same,Potency,[8],9350 nM (active)
same,Potency,[9],5260 nM (active)
same,Potency,[10],inactive
same,Potency,[19],inactive
CN[C@H]1CCc2cc(OC)c(OC)c(OC)c2-c2ccc(OC)c(=O)cc21,Potency,[17],inactive
same,Potency,[11],1 nM (active)
same,Potency,[12],18.7 nM (active)
same,Potency,[3],10.5 nM (active)
same,Potency,[4],1.7 nM (active)
same,Potency,[15],14.8 nM (active)
same,Potency,[5],10.5 nM (active)
same,Potency,[16],23.5 nM (active)
same,Potency,[6],23.5 nM (active)
same,Potency,[9],6.6 nM (active)
same,Potency,[10],1.5 nM (active)
same,Potency,[19],1.9 nM (active)
C[C@@H](Oc1cc(-n2cnc3ccc(CN4CCN(C)CC4)cc32)sc1C(N)=O)c1ccccc1C(F)(F)F,Potency,[1],37.2 nM (active)
same,Potency,[12],18700 nM (active)
same,Potency,[3],20900 nM (active)
same,Potency,[4],46.9 nM (active)
same,Potency,[15],5260 nM (active)
same,Potency,[5],16600 nM (active)
same,Potency,[6],20900 nM (active)
same,Potency,[8],2350 nM (active)
same,Potency,[9],59 nM (active)
same,Potency,[19],93.5 nM (active)
C=CC(=O)Nc1cc2c(Nc3ccc(F)c(Cl)c3)ncnc2cc1OCCCN1CCOCC1,Potency,[11],833 nM (active)
same,Potency,[12],16600 nM (active)
same,Potency,[2],4690 nM (active)
same,Potency,[3],2640 nM (active)
same,Potency,[4],14800 nM (active)
same,Potency,[13],526 nM (active)
same,Potency,[5],18700 nM (active)
same,Potency,[16],8330 nM (active)
same,Potency,[6],2640 nM (active)
same,Potency,[7],23500 nM (active)
same,Potency,[8],18700 nM (active)
same,Potency,[9],8330 nM (active)
same,Potency,[10],16600 nM (active)
COc1cccc(Nc2c(C(N)=O)cnc3c(C)cc(S(=O)(=O)c4cccc(C(=O)N(C)C)c4)cc23)c1,Potency,[1],inactive
same,Potency,[4],inactive
same,Potency,[6],inactive
same,Potency,[19],inactive
CC(C)(O)c1cc2nc(-c3cnc(N)nc3)nc(N3CCOCC3)c2s1,Potency,[17],10.5 nM (active)
same,Potency,[11],743 nM (active)
same,Potency,[12],59 nM (active)
same,Potency,[2],418 nM (active)
same,Potency,[3],29.6 nM (active)
same,Potency,[4],83.3 nM (active)
same,Potency,[20],1480 nM (active)
same,Potency,[13],148 nM (active)
same,Potency,[14],590 nM (active)
same,Potency,[15],132 nM (active)
same,Potency,[5],46.9 nM (active)
same,Potency,[16],29.6 nM (active)
same,Potency,[6],14.8 nM (active)
same,Potency,[7],29.6 nM (active)
same,Potency,[8],66.2 nM (active)
same,Potency,[9],66.2 nM (active)
same,Potency,[10],13.2 nM (active)
same,Potency,[19],37.2 nM (active)
CNC(=O)c1ccc(-c2cnc3ncc(Cc4ccc5ncccc5c4)n3n2)cc1F,Potency,[1],inactive
same,Potency,[12],5900 nM (active)
same,Potency,[15],inactive
same,Potency,[6],inactive
same,Potency,[8],inactive
same,Potency,[10],inactive
same,Potency,[19],inactive
Nc1ccn([C@@H]2CS[C@H](CO)O2)c(=O)n1,Potency,[1],inactive
same,Potency,[3],24100 nM (active)
same,Potency,[4],inactive
same,Potency,[20],inactive
same,Potency,[13],10800 nM (active)
same,viability,[14],155% [at 92.2 µM] (active)
same,Potency,[16],inactive
same,Potency,[6],38200 nM (active)
same,Potency,[9],inactive
COc1cc2c(Nc3ccc(NC(=O)c4ccccc4)cc3)ncnc2cc1OCCCN1CCOCC1,Potency,[17],inactive
same,Potency,[11],11800 nM (active)
same,Potency,[12],23500 nM (active)
same,Potency,[13],10500 nM (active)
same,Potency,[6],16600 nM (active)
same,Potency,[7],23500 nM (active)
same,Potency,[9],23500 nM (active)
O=c1c2ccccc2nc2n1CCc1c-2[nH]c2ccccc12,Potency,[17],inactive
same,Potency,[3],inactive
same,Potency,[4],inactive
same,Potency,[16],inactive
same,Potency,[7],inactive
same,Potency,[9],inactive
same,Potency,[10],inactive
same,Potency,[19],inactive
Cc1cn2cc(C(=O)N(C)CCO)cc(N[C@@H]3CCOc4cccc(C)c43)c2n1,Potency,[1],inactive
same,Potency,[18],inactive
same,Potency,[13],inactive
same,Potency,[6],inactive
same,Potency,[7],inactive
same,Potency,[9],inactive
same,Potency,[10],inactive
same,Potency,[19],inactive
